The assay concerns the target furin, P09958. Put plainly: furin cleavage Z-score vs untreated control; higher = more cleavage, active = 3.5 or more, inactive = 1 or less, 8 variable residues between constant flanks. In short, it runs like this: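 To give the cleavage Z-score, log read counts were set against furin-free reactions, lowess-adjusted and scaled by median absolute deviation. These counts came from PCR adapter-tagged, sequenced DNA released when purified furin cut 8-mer peptides fused to a cDNA oligonucleotide and held on magnetic beads by their N-terminus. Digests were 0.01 ml, 1:10 enzyme:substrate, in 50 mM HEPES pH 7.5 with CaCl2 and NaCl, for 7.5, 15 or 30 min.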

The list shows a part of the results. No count for the full screen is at hand.

Chain of furin, P09958 (P09958 whole entry, the tested form may be a part): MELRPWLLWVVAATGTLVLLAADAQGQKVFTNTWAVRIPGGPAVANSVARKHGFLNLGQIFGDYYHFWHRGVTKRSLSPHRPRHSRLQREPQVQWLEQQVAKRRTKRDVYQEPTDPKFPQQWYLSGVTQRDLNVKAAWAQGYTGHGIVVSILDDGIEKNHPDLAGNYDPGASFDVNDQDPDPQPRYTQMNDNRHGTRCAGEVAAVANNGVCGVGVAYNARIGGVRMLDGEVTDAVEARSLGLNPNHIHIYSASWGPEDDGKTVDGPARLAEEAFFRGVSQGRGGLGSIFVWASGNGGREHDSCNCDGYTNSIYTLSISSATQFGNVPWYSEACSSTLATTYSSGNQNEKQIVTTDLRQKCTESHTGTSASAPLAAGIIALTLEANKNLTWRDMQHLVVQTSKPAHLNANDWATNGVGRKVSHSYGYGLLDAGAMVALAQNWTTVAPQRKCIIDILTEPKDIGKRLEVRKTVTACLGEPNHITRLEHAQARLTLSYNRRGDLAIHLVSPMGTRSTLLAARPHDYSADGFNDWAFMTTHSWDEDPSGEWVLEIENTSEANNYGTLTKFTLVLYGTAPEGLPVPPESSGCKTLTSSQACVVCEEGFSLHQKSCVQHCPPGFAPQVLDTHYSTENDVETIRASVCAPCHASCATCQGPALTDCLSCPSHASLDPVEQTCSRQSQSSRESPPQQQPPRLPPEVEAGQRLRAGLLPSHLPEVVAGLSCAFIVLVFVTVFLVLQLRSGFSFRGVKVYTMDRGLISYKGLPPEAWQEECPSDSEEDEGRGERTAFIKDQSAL

For CAMEECLQHLAGNASASA [HC24], the “furin cleavage Z-score” value is 0.426 (inactive) (7.5 min), 0.849 (inactive) (15 min) and 1.01 (30 min).
As for CAMEECIQHLAGNASASA [HC25], the “furin cleavage Z-score” value (7.5 min) came to 2.89, the “furin cleavage Z-score” value (15 min) was 0.509 (inactive) and the “furin cleavage Z-score” value (30 min) worked out at 1.63.
For CARTYRWLSAAGNASASA [FS-2192] the same measures were -0.657 (inactive), 1.48 and 0.201 (inactive).
Turning to CASSASQLSAAGNASASA [HC1261], the “furin cleavage Z-score” value was 0.811 (inactive) (7.5 min), -0.271 (inactive) (15 min) and -1.07 (inactive) (30 min).
For CARKKRPGGGAGNASASA [FS-2344] the same measures were 0.0138 (inactive), 0.394 (inactive) and -0.0781 (inactive).
In the case of CARKKRTTSAAGNASASA [FS-2345], the “furin cleavage Z-score” value is 8.37 (active) (7.5 min), 8.69 (active) (15 min) and 6.28 (active) (30 min).
With CARKGKSSSAAGNASASA [FS-1725], the “furin cleavage Z-score” value (7.5 min) is -1.17 (inactive), the “furin cleavage Z-score” value (15 min) is -1.17 (inactive) and the “furin cleavage Z-score” value (30 min) is -0.784 (inactive).
In the case of CARKKRSTSAAGNASASA [FU2], the “furin cleavage Z-score” value (7.5 min) is 12.7 (active), the “furin cleavage Z-score” value (15 min) was 14.1 (active) and the “furin cleavage Z-score” value (30 min) was 8.12 (active).
For CAMKKRDLSAAGNASASA [FS-2872], the “furin cleavage Z-score” value is 4.25 (active) (7.5 min), 5.63 (active) (15 min) and 4.84 (active) (30 min).
For the sequence CARKKRIVTGAGNASASA [FS-2342], the “furin cleavage Z-score” value is 4.57 (active) (7.5 min), 4.97 (active) (15 min) and 5.79 (active) (30 min).
The like results for CASGKPAIIPAGNASASA [HC1005] were, in that order, -1.38 (inactive), -0.473 (inactive) and 0.121 (inactive).
For CATTPCSCSWAGNASASA [HC1900] the same measures were -1.59 (inactive), -2.52 (inactive) and -0.421 (inactive).
For CAGHTVSGFVAGNASASA [HC357] the same measures were 1.57, -0.476 (inactive) and -0.897 (inactive).
With CARSIRDAEDAGNASASA [FS-2805], the “furin cleavage Z-score” value by setting is: (7.5 min) 0.647 (inactive); (15 min) 0.756 (inactive); (30 min) 1.52.
The like results for CARHTRSYDYAGNASASA [FS-1897] were, in that order, 1.79, 2.03 and 4.9 (active).
For CARHTRSAEDAGNASASA [FS-2681] the same measures were 11.3 (active), 11.4 (active) and 9.18 (active).
The like results for CARHTRSIFWAGNASASA [FS-2147] were, in that order, 4.67 (active), 4.45 (active) and 7.05 (active).
Turning to CARGRRKDDYAGNASASA [FS-2417], the “furin cleavage Z-score” value by setting is: (7.5 min) 0.188 (inactive); (15 min) -0.41 (inactive); (30 min) 0.301 (inactive).
As to CARNTRSDEDAGNASASA [FS-3014], the “furin cleavage Z-score” value runs as follows: (7.5 min) -1.02 (inactive); (15 min) -0.114 (inactive); (30 min) -1.53 (inactive).
For CARHTPVNSWAGNASASA [HC1571] the same measures were 1.44, 0.608 (inactive) and 0.598 (inactive).
For CARGDRFSEDAGNASASA [FS-2931] the same measures were -1.45 (inactive), -0.738 (inactive) and -1.76 (inactive).
For CATTPCSGFWAGNASASA [HC1907], the “furin cleavage Z-score” value (7.5 min) is -1.56 (inactive), the “furin cleavage Z-score” value (15 min) was -0.535 (inactive) and the “furin cleavage Z-score” value (30 min) is -0.967 (inactive).
The like results for CARIIRSSEDAGNASASA [FS-2950] were, in that order, 3.85 (active), 3.61 (active) and 5.54 (active).
On to CATRPCSGSWAGNASASA [HC1853], for which the “furin cleavage Z-score” value by setting is: (7.5 min) -0.899 (inactive); (15 min) -0.615 (inactive); (30 min) -0.153 (inactive).
For CADAHFLSQTAGNASASA [HC945] the same measures were 0.613 (inactive), 1.42 and 0.711 (inactive).
Turning to CATTNCSGSWAGNASASA [HC1881], the “furin cleavage Z-score” value runs as follows: (7.5 min) -0.528 (inactive); (15 min) -0.292 (inactive); (30 min) 0.376 (inactive).
CAEEVVCCSMAGNASASA [HC2132]: the “furin cleavage Z-score” value is, setting by setting: (7.5 min) 0.374 (inactive); (15 min) 0.297 (inactive); (30 min) -0.621 (inactive).
CAYHSVSHARAGNASASA [HC1651]: the “furin cleavage Z-score” value (7.5 min) is -1.35 (inactive), the “furin cleavage Z-score” value (15 min) was -2.06 (inactive) and the “furin cleavage Z-score” value (30 min) was 0.0597 (inactive).
The like results for CAMEECSQHEAGNASASA [HC1772] were, in that order, 1.5, -1.3 (inactive) and 0.318 (inactive).
For CAAGAHWGVLAGNASASA [HC335] the same measures were -0.197 (inactive), -0.687 (inactive) and 0.539 (inactive).
For CADMEVVTSTAGNASASA [HC2286], the “furin cleavage Z-score” value (7.5 min) is 0.448 (inactive), the “furin cleavage Z-score” value (15 min) is -0.986 (inactive) and the “furin cleavage Z-score” value (30 min) is 0.706 (inactive).
Turning to CATTPCSGSEAGNASASA [HC1932], the “furin cleavage Z-score” value is -1.03 (inactive) (7.5 min), -0.656 (inactive) (15 min) and -0.208 (inactive) (30 min).
The like results for CAFGRRLRRRAGNASASA [FS-1124] were, in that order, 3.43, 6.37 (active) and 4.4 (active).
Take CAPAHRHRRRAGNASASA [FS-1040]: the “furin cleavage Z-score” value reads like this: (7.5 min) 8.92 (active); (15 min) 11.7 (active); (30 min) 8.95 (active).
On to CAKKSRLRRRAGNASASA [FS-1131], for which the “furin cleavage Z-score” value by setting is: (7.5 min) 0.949 (inactive); (15 min) 0.557 (inactive); (30 min) 0.0179 (inactive).
The like results for CAVRKRLRRRAGNASASA [FS-106] were, in that order, 5.39 (active), 6.32 (active) and 5.13 (active).
CACNHRNRRRAGNASASA [FS-1624]: the “furin cleavage Z-score” value runs as follows: (7.5 min) 5.53 (active); (15 min) 5.63 (active); (30 min) 6.25 (active).
Take CASTPCSAHCAGNASASA [HC2580]: the “furin cleavage Z-score” value (7.5 min) was 0.205 (inactive), the “furin cleavage Z-score” value (15 min) came out at 1.68 and the “furin cleavage Z-score” value (30 min) was 0.424 (inactive).
As to CAIEECSQHLAGNASASA [HC1664], the “furin cleavage Z-score” value was 0.463 (inactive) (7.5 min), 0.93 (inactive) (15 min) and 0.504 (inactive) (30 min).
For CAEVVTSWWVAGNASASA [HC2208] the same measures were -0.678 (inactive), 0.21 (inactive) and -0.507 (inactive).
For CALINTNGSWAGNASASA [HC367] the same measures were 1.08, -2.18 (inactive) and 0.0661 (inactive).
The like results for CALCGRYKRWAGNASASA [FS-49] were, in that order, 9.62 (active), 12 (active) and 10.7 (active).
Take CAKIARHYRWAGNASASA [FS-1634]: the “furin cleavage Z-score” value was 0.349 (inactive) (7.5 min), 0.374 (inactive) (15 min) and 2.69 (30 min).
For CALIDRFKRWAGNASASA [FS-270] the same measures were 8.5 (active), 9.49 (active) and 10.6 (active).
As for CAQHYRKKRWAGNASASA [FS-370], the “furin cleavage Z-score” value (7.5 min) is 7.9 (active), the “furin cleavage Z-score” value (15 min) is 8.78 (active) and the “furin cleavage Z-score” value (30 min) was 9.04 (active).

The values are drawn from the supplement of paper PMC3545927.
